VP16 counter = VP16 counterscreen qHTS for inhibitors of ROR gamma transcriptional activity; Drosophila S2 Gal4-VP16 UAS-luciferase, luminescence, 20 h; Potency, µM (doses to about 53.6 µM), actives largely listed as inhibitors; 310,000 compounds, 3.5% hits;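 note: Gal4-VP16 expression switched on by copper sulfate through the metallothionein promoter; nearly all actives have a fitted effect of over 50% in size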
12-LOX inh = Primary qHTS assay for inhibitors of human arachidonate 12S-lipoxygenase (ALOX12): Round 2. AID 1671190, 2021. Polyunsaturated fatty acid lipoxygenase ALOX12 (Homo sapiens), P18054. Potency, µM (series often up to 108 µM), hits mostly inhibitors. purified 12hLO, xylenol orange hydroperoxide absorbance. 580,000 compounds, 1.1% hits
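Hydroperoxide product was detected by ferrous iron/xylenol orange as the 573 to 405 nm absorbance ratio. Arachidonic acid at 40 uM (final) was turned over for 30 min at room temperature by 150 nM human 12hLO, pH 7.0 Hepes buffer, after 15 min compound preincubation.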
ELG1 DNA repair = qHTS screen for small molecules that inhibit ELG1-dependent DNA repair in human embryonic kidney (HEK293T) cells expressing luciferase-tagged ELG1 | HEK293T ELG1-luciferase reporter, luminescence, 16 h; DNA damage induced by 5-fluorouridine | Potency, µM (titrated, usually from 46.1 µM), usual class: inhibitors | 330,000 compounds, 2.3% hits; note: nearly all actives have a fitted effect of over 55% in size
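5-Fluorouridine DNA damage + compound/DMSO, 2,000 cells/well, 16 h, 37 °C/5% CO2. ONE-Glo, 30 min RT, luminescence. Readout = decrease in reporter signal.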
RORgamma inh = qHTS for inhibitors of ROR gamma transcriptional activity | Nuclear receptor ROR-gamma (Mus musculus), P51450 | Drosophila S2 Gal4-RORgamma UAS-luciferase reporter, 20 h | Potency, µM (doses to about 53.6 µM), most hits filed as inhibitors | 310,000 compounds, 5.4% hits | AID 2551, 2010; note: nearly all actives have a fitted effect of over 60% in size
Target sequence (P51450 whole entry, looked up, the tested form may be a part): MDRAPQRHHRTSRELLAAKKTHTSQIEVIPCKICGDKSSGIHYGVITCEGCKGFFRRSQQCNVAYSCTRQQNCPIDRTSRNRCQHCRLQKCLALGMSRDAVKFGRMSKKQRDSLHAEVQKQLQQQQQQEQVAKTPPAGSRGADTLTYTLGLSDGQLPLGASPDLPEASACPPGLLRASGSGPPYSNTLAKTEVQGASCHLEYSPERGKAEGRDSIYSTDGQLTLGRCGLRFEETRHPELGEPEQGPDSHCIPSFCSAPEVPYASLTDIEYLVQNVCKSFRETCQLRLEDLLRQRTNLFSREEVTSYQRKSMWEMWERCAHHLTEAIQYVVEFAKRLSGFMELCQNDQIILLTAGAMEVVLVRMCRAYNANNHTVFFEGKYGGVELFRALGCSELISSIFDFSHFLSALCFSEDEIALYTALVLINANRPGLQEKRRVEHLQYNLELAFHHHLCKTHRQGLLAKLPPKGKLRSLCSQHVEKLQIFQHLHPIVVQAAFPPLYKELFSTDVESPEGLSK
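Stable Schneider cell line, Gal4 DNA-binding domain fused to ROR gamma, UAS-luciferase. Cmpd 1 hr RT → CuSO4 700 uM final → 20 hr RT → luciferase reagent 10 min → luminescence.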
DT40 TDP1 no CPT = qHTS for Inhibitors of human tyrosyl-DNA phosphodiesterase 1 (TDP1): qHTS in cells in absence of CPT; DT40 Tdp1-/- hTDP1 cells, no CPT, ATP luminescence, 48 h; Potency, µM (titrated, usually from 46.2 µM), actives largely listed as inhibitors; 420,000 compounds, 15% hits; AID 686978, 2013; note: nearly all actives have a fitted effect of over 55% in size
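Seeded 400 DT40-hTDP1 cells/well (vehicle DMSO, no 20 nM CPT); pinned compounds; ≥48 hr at 37 °C; CellTiter-Glo luminescence as viability measure.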
DT40 TDP1 CPT = qHTS for Inhibitors of human tyrosyl-DNA phosphodiesterase 1 (TDP1): qHTS in cells in presence of CPT; chicken DT40 Tdp1-/-;hTDP1 cells + 20 nM CPT, ATP luminescence, 48 h; Potency, µM (highest dose often 46.2 µM), actives largely listed as inhibitors; 420,000 compounds, 12% hits; AID 686979, 2013; note: nearly all actives have a fitted effect of over 55% in size
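Chicken DT40 Tdp1-/- cells complemented with human TDP1, 400 cells/well, exposed to compounds plus 20 nM camptothecin for at least 48 h at 37 C; viability read as ATP content by CellTiter-Glo luminescence.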
Hits are given with their value; 0 = inactive; ? = inconclusive; - = no result given; [ ] = another dose, or the depositor's remark. In the library only some 15% were active in any assay of this set; here they are far more common. Calls come from the whole dose curve; as a rule, active = well fitted curve in the direction sought with a large enough effect; inconclusive = small, poorly fitted or top-dose-only effect, or another doubt; inactive = no such curve, though single readings can be large; an effect the other way counts as inactive or inconclusive.

SMILES | VP16 counter | 12-LOX inh | ELG1 DNA repair | RORgamma inh | DT40 TDP1 no CPT | DT40 TDP1 CPT
COc1cccc(N2CCN(CC(=O)N3CCN(S(=O)(=O)c4ccc(Cl)cc4)CC3)CC2)c1 | - | 0 | ? | - | 18.4µM | ?
COc1ccc(C(=O)N[C@H](C(=O)Nc2cccc(S(=O)(=O)N3CCOCC3)c2)C(C)C)cc1 | - | 0 | - | - | 18.4µM | 0
CSc1ccc(CCNC(=O)CCCn2nc(C)c3sc4ccccc4c3c2=O)cc1 | - | 0 | - | - | ? | 15µM
O=C(C1CCC1)N1CCC(N2CC(OCC3CC3)C23CCOCC3)CC1 (configuration not stated) | - | 0 | - | - | - | -
C=CCn1c2ccccc2c(=O)c2cc(C#CC3(O)CCCCC3)ccc21 | ? | 0 | ? | ? | 18.4µM | 16.4µM
CC(C)c1nnc(NC(=O)CC(=O)Nc2ccccc2C(=O)O)s1 | ? | ? | ? | 11µM | 0 | 0
CC(=O)NC1=C(C#N)C(c2ccccc2)c2c(ccc3ccccc23)O1 (configuration not stated) | 0 | 0 | ? | 0 | 7.31µM | 8.2µM
Cc1c(C(=O)N2CCCC2)sc(NC(=O)c2cccc(Cl)c2)c1C#N | ? | 0 | ? | 0 | 26µM | ?
O=C(NC1CCCCCCC1)C1(c2ccccc2)CCC1 | - | 0 | - | - | - | -
COc1ccc(-c2nc3cc(NC(=O)CC(C)C)ccc3o2)cc1 | - | 0 | - | - | - | -
COc1ccc(-c2[nH]ncc2CN2CCN(Cc3cccs3)CC2)c(F)c1 | 0 | 0 | ? | 0 | ? | 0
COc1ccc2[nH]c(C)c(CCNC(=S)Nc3cc(C)ccc3C)c2c1 | ? | ? | 0 | 5.01µM | 9.2µM | 8.2µM
Cc1cc(C)nc(NC(=S)NC(=O)c2ccccc2)n1 | ? | 0 | 0 | ? | 0 | 0
Cc1nc(Sc2ccc(Br)cc2)c(C#N)c(C)c1[N+](=O)[O-] | 0 | 0 | 0 | 0 | 9.2µM | 20.6µM
Cc1nn(-c2nc3ccccc3o2)c2c1C(c1cccc(C(F)(F)F)c1)CC(=O)N2 (configuration not stated) | - | 0 | - | - | - | -
CC(Sc1nnc(Cc2cccs2)n1C1CCCCC1)C(=O)NCc1ccco1 (configuration not stated) | 0 | 0 | 0 | ? | 15µM | 15µM
Cc1occc1C(=O)N1CCN(c2ccc(Cl)c(Cl)c2)CC1 | 0[0.365 µM] | ? | 0 | 0 | 16µM | ?
CCCC1(C(=O)O)CCCN(S(=O)(=O)c2ccsc2C(=O)O)C1 (configuration not stated) | - | 0 | - | - | - | -
CC(C)c1ccc(NC(=O)Cn2c(=O)n(CC3CCC(C(=O)NCCc4ccccc4)CC3)c(=O)c3ccccc32)cc1 (configuration not stated) | - | 0 | - | - | 15µM | 16µM
CCNC(=O)NC(=O)CN1CCCCCCC1 | - | 0 | - | - | - | -
CC(C)(C)CN1CCNC(=O)C1CC(=O)O (configuration not stated) | - | 0 | - | - | - | -
Cc1cccc(NC(=O)CN(C)C(=O)CCc2ncc(-c3ccccc3F)o2)c1C | - | 0 | - | - | - | -
Cc1ccc([N+](=O)[O-])cc1NC(=O)Nc1cccc(F)c1 | ? | 0 | 16.4µM | ? | 9.2µM | 4.61µM
CCc1noc(-c2ccc(NCc3ccccc3)c([N+](=O)[O-])c2)n1 | - | 0 | - | - | 18.4µM | 23.1µM
CCCNC(=O)C(C)NC(=O)Cc1ccc(S(=O)(=O)N2CCCCC2)cc1 (configuration not stated) | - | 20µM | - | - | - | -
SMILES | VP16 counter | 12-LOX inh | ELG1 DNA repair | RORgamma inh | DT40 TDP1 no CPT | DT40 TDP1 CPT
COc1ccc(C2=NOC(C(=O)NCc3cccnc3)C2)cc1OC (configuration not stated) | 0 | 0 | 0 | 0 | ? | ?
CCOC(=O)[C@@H]1CSCCS(=O)(=O)N1 | - | 0 | - | - | 18µM | 12µM
Cc1cc(Cl)c2oc(C(=O)N(C)CCc3cnn(C)c3)c(C)c2c1 | 0 | 0 | 0 | 0 | 0 | 18µM
O=C(CSc1nc2ccccc2c(=O)n1CC1CCCO1)NCc1ccccc1 (configuration not stated) | 0 | ? | 0 | 0 | 0 | 0
COc1cccc(CN2C(=O)c3ccccc3Sc3ccc(C(=O)N(C)Cc4ccccc4)cc32)c1 | - | 0 | - | - | 18µM | ?
CCCCn1nc(C(=O)Nc2nnc(Cc3ccccc3)s2)c2ccccc2c1=O | - | 0 | - | - | - | -
Cc1[nH]c2ccccc2c1/C=C(\C#N)C(=O)NC(C)c1ccccc1 (configuration not stated) | 0 | 7.1µM | 0 | 0 | 0 | 0
CC(C)C(CNC(=O)c1cc(=O)c2ccccc2o1)N1CCOCC1 (configuration not stated) | - | 0 | - | - | - | -
COc1ccc(Cl)cc1S(=O)(=O)N1CCN(C(=O)c2cc(OC)c(OC)c(OC)c2)CC1 | 0 | 0 | 0 | ? | 0 | 0
O=C(N[C@H]1CO[C@H]2[C@@H]1OC[C@@H]2n1nnnc1-c1ccc2c(c1)OCO2)c1ccccc1 | - | 0 | - | - | - | -
CC(C)NC(=O)N1CCN(c2cccc(C=O)c2)C(=O)C1 | - | 0[12.5 µM] | - | - | - | -
CCn1cnnc1-c1nn(C)c2c1CN(C(=O)CCCC1C(=O)Nc3ccccc31)CC2 (configuration not stated) | - | 0 | - | - | - | -
CCOc1ccccc1NC(=O)CN1c2ccccc2S(=O)(=O)c2ccccc21 | - | 0 | - | - | ? | 26µM
CCc1ccc2[nH]c(=O)c(CN(Cc3ccccc3OC)Cc3nnnn3Cc3ccco3)cc2c1 | 0 | 0 | 10.3µM | 0 | ? | ?
COC(=O)[C@]1(Cc2ccccc2)N[C@H](CN(C)C(=O)Nc2ccc(OC)cc2)[C@@H]2C(=O)N(C)C(=O)[C@@H]21 | - | ? | 0 | - | 0 | 0
CCOc1ccc(NC(=O)c2nc(S(=O)(=O)Cc3ccccc3F)ncc2Cl)cc1 | - | ? | - | - | 0.33µM | 0.37µM
COc1ccc(Nc2nnc(-n3nc(C)cc3C)c3ccccc23)cc1 | - | 0 | - | - | 0 | 0
Cc1ccc(-c2cn3nc(C)c(C)nc3n2)cc1 | 10µM | ? | ? | 7.94µM | 0 | 0
Clc1c2ccccc2c(/C=N/N2CCCCC2)c2ccccc12 | - | 0 | - | - | - | -
C=CCn1c(SCC(=O)Nc2cc(C)c(Cl)cc2OC)nnc1-c1ccco1 | 0 | 0 | ? | ? | ? | 0

Screening data: PubChem BioAssay, National Center for Advancing Translational Sciences (NCATS)
